# Experimental data taken from PubChem BioAssay (NCI).
# Several values for one entry are separate records, joined by “and”; a condition that tells them apart may be missing. Equal entries are not always repeated. About 83,000 compounds went through this panel and 20% of them were active in at least one assay; those are over-represented in the sample as a whole.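 Assay: single dose, 48 h. Readout: percent growth (0 = no net growth; negative = cell death). Active: <10.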 Activity calls are given as the source filed them.
# System: MDA-MB-435 melanoma
# Experiment: NCI-60 one-dose screen, 48 h (100 = growth as untreated, 0 = no growth, -100 = all killed)
# Conditions: 10 µM unless noted
row,SMILES,growth
1,C[C@@]12CCCc3coc(c31)C(=O)c1cc3c(cc12)C(=O)C1=C(NCCS1(=O)=O)C3=O,-83.5% (active)
2,C=CC[PH+](c1ccccc1)c1ccccc1.C=CC[PH+](c1ccccc1)c1ccccc1.[Pt+2].[S-]c1nc2ccccc2[nH]1.[S-]c1nc2ccccc2[nH]1,-50.5% (active)
3,Cc1cc[c-]cc1.Fc1c[c-]c(-c2ccccn2)c(F)c1.[Pt+2].c1ccc([PH+](c2ccccc2)c2ccccn2)cc1,39.3% (inactive)
4,C#Cc1cccc(Nc2nc(Cl)nc3cc(NC(=O)CF)ccc23)c1,-19.1% (active)
5,CC[C@H](C)[C@H](NC(=O)c1ncccn1)C(=O)N(C)[C@H](C[C@@H](OC(C)=O)c1nc(C(=O)N[C@@H](Cc2ccccc2)C[C@H](C)C(=O)OC)cs1)C(C)C,-24.6% (active)
6,Cc1cc(Br)c([N+](=O)[O-])cc1[N+](=O)[O-],96.3% (inactive)
7,COc1cc(C=C2C(=O)NC(=O)NC2=O)ccc1O,101% (inactive)
8,Oc1cc(N2CC2)c(O)cc1N1CC1,0.0051% (active)
9,C[C@]12CCc3sc(Nc4ccc(O)cc4)nc3C1=CC[C@@H]1[C@@H]2CC[C@]2(C)C(=O)CC[C@@H]12,35.3% (inactive)
10,CN1CCc2cc3c(cc2C1O)OCO3 (configuration not stated),37.8% (inactive) and 102% (inactive)
11,N#CC(NC(=O)CCl)=C(Cl)Cl,5.03% (active)
12,CC[C@@H](C)C(=O)O[C@H]1[C@H](O)[C@H]2[C@@H](CN3C[C@@H](C)CC[C@H]3[C@@]2(C)O)[C@@H]2C[C@]34O[C@]5(O)[C@@H](OC(=O)[C@@](C)(O)CC)CC[C@@]3(C)[C@@H]5[C@@H](OC(C)=O)[C@@H](OC(C)=O)[C@H]4[C@@]21O,115% (inactive)
